Results reported in the supplement of paper PMC11732987, “Enantioselective OTUD7B fragment discovery through chemoproteomics screening and high-throughput optimisation” (Communications Chemistry, 2025).

Experiments:
Test in all cases: log2 ratio of Biotin-Ahx-Ub-VS probe labelling (compound/DMSO); higher = less target engagement, active = hit call of the paper (q ≤ 0.05, log2 ratio ≤ -1)
Settings in all cases: treatment time: 3 h
[1] = compound: CCC1N(CCc2sccc12)C(=O)CCl
Outline: (§1)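 DUBs in HEK293T lysate were labelled with Biotin-Ahx-Ub-VS (0.5 µM final, 1 h) after a 3 h treatment with compound at 50 or 200 µM or with DMSO, done in triplicate on 495 µg of lysate per sample. NeutrAvidin-enriched proteins were digested with LysC and trypsin and run by diaPASEF LC-MS/MS. Median-normalised label-free quantities gave average base-two log ratios of compound to DMSO by unpaired t-test, restricted to proteins with at least 2 unique peptides.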

[2] = compound: CN1c2ccccc2C(CS1(=O)=O)NC(=O)CCl
Outline: as §1

[3] = compound: Cl.ClCC(=O)N1CCc2ncncc2C1
Outline: as §1

[4] = compound: Cl.Cn1ncc2C(CCCc12)NC(=O)CCl
Outline: as §1

[5] = compound: ClCC(=O)NC1CCOc2ccccc12
Outline: as §1

[6] = compound: ClCC(=O)NC1CCCc2ccccc12
Outline: (§2)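 Spectronaut label-free, global-median-normalised protein quantities underlie these values, which are average ratios of compound to vehicle from an unpaired t-test. They are reported as log2 and include only proteins identified by two or more unique peptides. Samples of HEK293T lysate (495 µg) were treated in triplicate with a compound concentration series or vehicle for 3 h, then labelled with Biotin-Ahx-Ub-VS at 0.5 µM final for 1 h before NeutrAvidin enrichment, LysC and trypsin digestion, and diaPASEF LC-MS/MS.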

[7] = compound: ClCC(=O)N[C@@H]1CCCc2ccccc12
Outline: as §2

[8] = compound: ClCC(=O)N[C@H]1CCCc2ccccc12
Outline: as §2

[9] = compound: CCC1N(CCc2cc(OC)c(Cl)cc12)C(=O)CCl
Outline: as §1

[10] = compound: CCCC1N(CCc2cc(OC)c(OC)cc12)C(=O)CCl
Outline: as §1

[11] = compound: CN(Cc1cccc(Br)c1)C(=O)CCl
Outline: as §1

[12] = compound: CN(Cc1cccc(OCc2ccccc2C)c1)C(=O)CCl
Outline: as §1

[13] = compound: CN(Cc1ccccc1)C(=O)CCl
Outline: as §1

[14] = compound: COc1ccc(CN(C)C(=O)CCl)cc1
Outline: as §1

[15] = compound: COc1cccc(CN(CCCc2ccccc2)C(=O)CCl)c1
Outline: as §1

[16] = compound: ClCC(=O)N1CCc2cc(Cl)c(Cl)cc2C1
Outline: as §1

[17] = compound: ClCC(=O)N1CCc2nc(ncc2C1)-c1ccccc1
Outline: as §1

[18] = compound: ClCC(=O)N1CCc2nocc2C1
Outline: as §1

[19] = compound: ClCC(=O)N1CCc2scc(Br)c2C1
Outline: as §1

[20] = compound: ClCC(=O)NC(C1CCCC1)c1cccs1
Outline: as §1

Measured: log2 ratio of Biotin-Ahx-Ub-VS probe labelling

PSMD7 (UniProt P51665)
UniProt P51665, sequence (P51665 whole entry): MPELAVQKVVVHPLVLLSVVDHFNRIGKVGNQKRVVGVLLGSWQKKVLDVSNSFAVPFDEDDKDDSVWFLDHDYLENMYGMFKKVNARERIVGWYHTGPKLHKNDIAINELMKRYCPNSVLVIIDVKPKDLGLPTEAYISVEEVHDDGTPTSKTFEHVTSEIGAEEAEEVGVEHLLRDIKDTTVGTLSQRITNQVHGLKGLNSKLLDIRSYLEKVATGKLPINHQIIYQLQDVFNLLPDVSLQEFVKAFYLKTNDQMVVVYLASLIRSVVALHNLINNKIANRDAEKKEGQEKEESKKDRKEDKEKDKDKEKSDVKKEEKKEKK
inactive: [1]; compound concentration: 50uM 0.0196 | [1]; compound concentration: 200uM -0.639 | [2]; compound concentration: 50uM -1.31 | [2]; compound concentration: 200uM 0.533 | [3]; compound concentration: 50uM -3.61 | [3]; compound concentration: 200uM 0.0399 | [4]; compound concentration: 50uM 0.173 | [4]; compound concentration: 200uM 0.483 | [5]; compound concentration: 50uM 1.07 | [5]; compound concentration: 200uM 1 | [6]; compound concentration: 0.78uM -0.113 | [6]; compound concentration: 1.56uM -0.191 | [6]; compound concentration: 3.13uM -0.247 | [6]; compound concentration: 6.25uM -0.311 | [6]; compound concentration: 12.5uM -0.243 | [6]; compound concentration: 25uM -0.439 | [6]; compound concentration: 50uM -0.166 | [6]; compound concentration: 100uM 0.0296 | [6]; compound concentration: 200uM -0.486 | [7]; compound concentration: 0.78uM -0.113 | [7]; compound concentration: 1.56uM 0.319 | [7]; compound concentration: 3.13uM 0.0163 | [7]; compound concentration: 6.25uM -0.0645 | [7]; compound concentration: 12.5uM 0.0151 | [7]; compound concentration: 25uM 0.0566 | [7]; compound concentration: 50uM -0.252 | [7]; compound concentration: 100uM 0.0397 | [7]; compound concentration: 200uM 0.357 | [8]; compound concentration: 0.78uM 0.0931 | [8]; compound concentration: 1.56uM 0.0292 | [8]; compound concentration: 3.13uM 0.0943 | [8]; compound concentration: 6.25uM -0.111 | [8]; compound concentration: 12.5uM -0.00799 | [8]; compound concentration: 25uM -0.0922 | [8]; compound concentration: 50uM 0.0424 | [8]; compound concentration: 100uM -0.132 | [8]; compound concentration: 200uM -0.169 | [9]; compound concentration: 50uM 0.122 | [9]; compound concentration: 200uM 1.79 | [10]; compound concentration: 50uM 0.742 | [10]; compound concentration: 200uM 0.149 | [11]; compound concentration: 50uM -1.92 | [11]; compound concentration: 200uM 0.377 | [12]; compound concentration: 50uM 0.204 | [12]; compound concentration: 200uM -0.694 | [13]; compound concentration: 50uM 0.305 | [13]; compound concentration: 200uM 1.21 | [14]; compound concentration: 50uM -0.346 | [14]; compound concentration: 200uM 2.6 | [15]; compound concentration: 50uM 0.459 | [15]; compound concentration: 200uM 0.335 | [16]; compound concentration: 50uM -1.17 | [16]; compound concentration: 200uM 0.126 | [17]; compound concentration: 50uM -0.153 | [17]; compound concentration: 200uM 0.514 | [18]; compound concentration: 50uM 0.812 | [18]; compound concentration: 200uM 0.83 | [19]; compound concentration: 50uM 0.689 | [19]; compound concentration: 200uM 0.149 | [20]; compound concentration: 50uM 0.0697 | [20]; compound concentration: 200uM 0.463

USP28 (UniProt Q96RU2)
UniProt Q96RU2, sequence (Q96RU2 whole entry): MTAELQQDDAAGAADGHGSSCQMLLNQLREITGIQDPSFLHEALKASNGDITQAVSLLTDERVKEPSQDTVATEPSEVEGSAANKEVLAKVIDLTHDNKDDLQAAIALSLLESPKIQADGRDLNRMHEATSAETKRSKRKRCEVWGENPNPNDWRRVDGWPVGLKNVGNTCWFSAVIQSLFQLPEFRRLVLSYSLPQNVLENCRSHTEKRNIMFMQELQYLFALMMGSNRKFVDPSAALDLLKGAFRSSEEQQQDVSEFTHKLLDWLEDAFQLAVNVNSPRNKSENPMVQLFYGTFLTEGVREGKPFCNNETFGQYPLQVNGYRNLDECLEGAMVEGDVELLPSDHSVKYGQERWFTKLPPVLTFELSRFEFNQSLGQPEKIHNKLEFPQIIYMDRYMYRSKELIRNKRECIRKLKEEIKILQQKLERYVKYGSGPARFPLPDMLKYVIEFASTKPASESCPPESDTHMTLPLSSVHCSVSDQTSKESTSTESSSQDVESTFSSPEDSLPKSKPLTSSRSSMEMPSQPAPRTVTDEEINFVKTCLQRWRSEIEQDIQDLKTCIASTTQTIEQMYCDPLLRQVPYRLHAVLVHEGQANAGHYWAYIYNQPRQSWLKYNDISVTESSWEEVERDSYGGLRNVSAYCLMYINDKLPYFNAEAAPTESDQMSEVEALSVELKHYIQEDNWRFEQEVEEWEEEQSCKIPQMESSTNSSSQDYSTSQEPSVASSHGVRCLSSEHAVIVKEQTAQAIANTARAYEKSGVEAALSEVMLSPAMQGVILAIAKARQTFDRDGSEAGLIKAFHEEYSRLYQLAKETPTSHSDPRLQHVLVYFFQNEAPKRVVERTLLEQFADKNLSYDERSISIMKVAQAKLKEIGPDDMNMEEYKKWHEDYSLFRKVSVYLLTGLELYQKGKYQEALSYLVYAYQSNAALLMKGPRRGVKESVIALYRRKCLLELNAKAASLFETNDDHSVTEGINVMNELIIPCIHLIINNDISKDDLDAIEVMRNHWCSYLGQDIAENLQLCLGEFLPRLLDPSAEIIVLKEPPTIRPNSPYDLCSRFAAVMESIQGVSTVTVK
inactive: [1]; compound concentration: 50uM -0.105 | [1]; compound concentration: 200uM -0.495 | [2]; compound concentration: 50uM -0.127 | [2]; compound concentration: 200uM -0.556 | [3]; compound concentration: 50uM -0.0823 | [3]; compound concentration: 200uM -0.643 | [4]; compound concentration: 50uM 0.00687 | [4]; compound concentration: 200uM -0.349 | [5]; compound concentration: 50uM 0.0277 | [5]; compound concentration: 200uM -0.467 | [6]; compound concentration: 0.78uM -0.115 | [6]; compound concentration: 1.56uM 0.0493 | [6]; compound concentration: 3.13uM -0.068 | [6]; compound concentration: 6.25uM -0.0775 | [6]; compound concentration: 12.5uM -0.136 | [6]; compound concentration: 25uM -0.188 | [6]; compound concentration: 50uM -0.185 | [6]; compound concentration: 100uM -0.427 | [6]; compound concentration: 200uM -0.751 | [7]; compound concentration: 0.78uM -0.289 | [7]; compound concentration: 1.56uM -0.168 | [7]; compound concentration: 3.13uM -0.114 | [7]; compound concentration: 6.25uM -0.181 | [7]; compound concentration: 12.5uM -0.122 | [7]; compound concentration: 25uM -0.154 | [7]; compound concentration: 50uM -0.239 | [7]; compound concentration: 100uM -0.221 | [7]; compound concentration: 200uM -0.426 | [8]; compound concentration: 0.78uM -0.0897 | [8]; compound concentration: 1.56uM -0.144 | [8]; compound concentration: 3.13uM -0.065 | [8]; compound concentration: 6.25uM 0.0299 | [8]; compound concentration: 12.5uM -0.143 | [8]; compound concentration: 25uM -0.24 | [8]; compound concentration: 50uM -0.318 | [8]; compound concentration: 100uM -0.618 | [8]; compound concentration: 200uM -0.996 | [9]; compound concentration: 50uM -0.146 | [9]; compound concentration: 200uM -0.945 | [10]; compound concentration: 50uM -0.218 | [10]; compound concentration: 200uM -0.719 | [11]; compound concentration: 50uM -0.197 | [11]; compound concentration: 200uM -0.68 | [12]; compound concentration: 50uM -0.572 | [12]; compound concentration: 200uM -0.911 | [13]; compound concentration: 50uM -0.195 | [13]; compound concentration: 200uM -0.692 | [14]; compound concentration: 50uM -0.172 | [14]; compound concentration: 200uM -0.467 | [15]; compound concentration: 50uM -0.253 | [15]; compound concentration: 200uM -0.826 | [16]; compound concentration: 50uM -0.496 | [17]; compound concentration: 50uM -0.15 | [17]; compound concentration: 200uM -0.716 | [18]; compound concentration: 50uM -0.192 | [18]; compound concentration: 200uM -0.624 | [19]; compound concentration: 50uM -0.468 | [20]; compound concentration: 50uM -0.0425 | [20]; compound concentration: 200uM -0.313
active: [16]; compound concentration: 200uM -1.71 | [19]; compound concentration: 200uM -1.28

USP16 (UniProt Q9Y5T5)
UniProt Q9Y5T5, sequence (Q9Y5T5 whole entry, looked up): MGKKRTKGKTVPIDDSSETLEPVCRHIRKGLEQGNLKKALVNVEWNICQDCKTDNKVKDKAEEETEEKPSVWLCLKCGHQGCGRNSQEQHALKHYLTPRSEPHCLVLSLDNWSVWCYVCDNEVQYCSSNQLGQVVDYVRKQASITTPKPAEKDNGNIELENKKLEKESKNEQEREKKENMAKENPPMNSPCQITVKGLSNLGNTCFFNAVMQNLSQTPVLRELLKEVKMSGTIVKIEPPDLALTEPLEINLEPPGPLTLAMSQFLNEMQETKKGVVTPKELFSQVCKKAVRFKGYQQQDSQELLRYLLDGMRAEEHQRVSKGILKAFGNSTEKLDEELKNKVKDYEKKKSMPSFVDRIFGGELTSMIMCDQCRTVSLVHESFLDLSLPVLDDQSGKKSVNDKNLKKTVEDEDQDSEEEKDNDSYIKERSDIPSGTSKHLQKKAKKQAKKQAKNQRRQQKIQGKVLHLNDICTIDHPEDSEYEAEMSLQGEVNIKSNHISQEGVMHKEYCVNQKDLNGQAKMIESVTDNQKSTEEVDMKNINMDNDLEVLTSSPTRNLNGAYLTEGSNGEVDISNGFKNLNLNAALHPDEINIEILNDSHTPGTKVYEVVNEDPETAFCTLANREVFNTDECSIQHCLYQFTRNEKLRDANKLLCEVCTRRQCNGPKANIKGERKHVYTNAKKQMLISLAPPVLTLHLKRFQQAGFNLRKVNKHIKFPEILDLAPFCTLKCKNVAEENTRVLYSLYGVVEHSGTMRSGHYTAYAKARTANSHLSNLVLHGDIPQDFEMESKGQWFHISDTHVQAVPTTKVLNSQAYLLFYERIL
inactive: [1]; compound concentration: 50uM -0.0823 | [1]; compound concentration: 200uM -0.556 | [2]; compound concentration: 50uM -0.113 | [2]; compound concentration: 200uM -0.275 | [3]; compound concentration: 50uM 0.0401 | [3]; compound concentration: 200uM -0.748 | [4]; compound concentration: 50uM -0.209 | [4]; compound concentration: 200uM -0.00919 | [5]; compound concentration: 50uM -0.0288 | [5]; compound concentration: 200uM -0.558 | [6]; compound concentration: 0.78uM -0.182 | [6]; compound concentration: 1.56uM -0.165 | [6]; compound concentration: 3.13uM -0.0224 | [6]; compound concentration: 6.25uM -0.111 | [6]; compound concentration: 12.5uM -0.299 | [6]; compound concentration: 25uM -0.0714 | [6]; compound concentration: 50uM -0.0894 | [6]; compound concentration: 100uM -0.233 | [6]; compound concentration: 200uM -0.491 | [7]; compound concentration: 0.78uM -0.0997 | [7]; compound concentration: 1.56uM -0.0515 | [7]; compound concentration: 3.13uM -0.248 | [7]; compound concentration: 6.25uM -0.0769 | [7]; compound concentration: 12.5uM -0.00208 | [7]; compound concentration: 25uM -0.0915 | [7]; compound concentration: 50uM -0.387 | [7]; compound concentration: 100uM -0.167 | [7]; compound concentration: 200uM -0.479 | [8]; compound concentration: 0.78uM -0.177 | [8]; compound concentration: 1.56uM -0.318
